According to PubChem BioAssay (NCI):
Compounds without any hit were thinned out: in the full panel of roughly 83,000, 20% have a hit.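 48-hour exposure, single concentration, 96-well plates; percent growth endpoint where 0 means no net growth. Active: below 10.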 Activity calls are given as the source filed them.

How the values were obtained:
Assay in all cases: NCI-60 one-dose screen, 48 h (100 = growth as untreated, 0 = no growth, -100 = all killed)
Details in all cases: 10 µM unless noted
SR leukemia = tested on: SR leukemia
RPMI-8226 leukemia = tested on: RPMI-8226 leukemia
OVCAR-8 ovarian = tested on: OVCAR-8 ovarian
OVCAR-5 ovarian = tested on: OVCAR-5 ovarian
OVCAR-4 ovarian = tested on: OVCAR-4 ovarian
SK-OV-3 ovarian = tested on: SK-OV-3 ovarian
IGROV1 ovarian = tested on: IGROV1 ovarian
OVCAR-3 ovarian = tested on: OVCAR-3 ovarian
HS 578T breast = tested on: HS 578T breast
NCI/ADR-RES ovarian = tested on: NCI/ADR-RES ovarian
T-47D breast = tested on: T-47D breast
BT-549 breast = tested on: BT-549 breast
MDA-MB-435 melanoma = tested on: MDA-MB-435 melanoma
SW-620 colon = tested on: SW-620 colon
MCF7 breast = tested on: MCF7 breast
HCT-116 colon = tested on: HCT-116 colon
HCC-2998 colon = tested on: HCC-2998 colon
KM12 colon = tested on: KM12 colon

Measured: growth

COc1ccc2[nH]cc(-c3nonc3-c3c[nH]c4ccc(Br)cc34)c2c1
inactive: SR leukemia 35.4% | RPMI-8226 leukemia 52.7% | OVCAR-8 ovarian 48.7% | OVCAR-5 ovarian 47.7% | OVCAR-4 ovarian 50.1% | SK-OV-3 ovarian 56.3% | IGROV1 ovarian 65.3% | OVCAR-3 ovarian 62.6% | HS 578T breast 55.1% | NCI/ADR-RES ovarian 39.9% | BT-549 breast 74.9% | MDA-MB-435 melanoma 65.8% | SW-620 colon 59.5% | MCF7 breast 31.2% | HCT-116 colon 36.7% | HCC-2998 colon 22.2% | KM12 colon 15.5%
active: T-47D breast 3.83%

COc1cc(Cc2cc(-c3ccccc3)nn(Cc3ccccc3)c2=O)cc(OC)c1OC
inactive: SR leukemia 36% | RPMI-8226 leukemia 24.8% | OVCAR-8 ovarian 31.9% | OVCAR-5 ovarian 69.7% | OVCAR-4 ovarian 35.3% | SK-OV-3 ovarian 82.3% | IGROV1 ovarian 53.1% | OVCAR-3 ovarian 46.9% | HS 578T breast 74.9% | NCI/ADR-RES ovarian 30.5% | BT-549 breast 53.8% | MDA-MB-435 melanoma 44.9% | SW-620 colon 50.1% | MCF7 breast 24.5% | HCT-116 colon 23.3% | HCC-2998 colon 64.2% | KM12 colon 32.9%
active: T-47D breast 6.19%

CCN(CC)CCOc1ccc2c(-c3ccccc3)c(-c3ccc(OC)cc3)c(=O)oc2c1
inactive: SR leukemia 21.9% | RPMI-8226 leukemia 48.8% | OVCAR-8 ovarian 72.6% | OVCAR-5 ovarian 91.6% | OVCAR-4 ovarian 73.7% | SK-OV-3 ovarian 84% | IGROV1 ovarian 110% | OVCAR-3 ovarian 94.3% | HS 578T breast 63.4% | NCI/ADR-RES ovarian 66.7% | T-47D breast 51.4% | BT-549 breast 90.6% | MDA-MB-435 melanoma 41.3% | SW-620 colon 39.4% | MCF7 breast 61.3% | HCT-116 colon 30% | HCC-2998 colon 90.9% | KM12 colon 60.4%

O=C(/C=C/c1ccco1)Nc1ncc(Cc2cc(Cl)ccc2Cl)s1
inactive: SR leukemia 12.1% | RPMI-8226 leukemia 23% | OVCAR-8 ovarian 14.1% | OVCAR-5 ovarian 34% | OVCAR-4 ovarian 56.8% | SK-OV-3 ovarian 31.9% | IGROV1 ovarian 21.3% | T-47D breast 37.4% | BT-549 breast 17.1% | SW-620 colon 20.6% | MCF7 breast 13.3% | HCT-116 colon 16.3% | HCC-2998 colon 13.9% | KM12 colon 10.4%
active: OVCAR-3 ovarian -44% | HS 578T breast 8.67% | NCI/ADR-RES ovarian -0.63% | MDA-MB-435 melanoma -47.3%

Oc1c(I)cc(I)cc1CN(Cc1ccccn1)Cc1ccccn1
active: SR leukemia 9.92% | NCI/ADR-RES ovarian 0.252%
inactive: RPMI-8226 leukemia 16.1% | OVCAR-8 ovarian 10.1% | OVCAR-5 ovarian 55.1% | OVCAR-4 ovarian 26.4% | SK-OV-3 ovarian 25.8% | IGROV1 ovarian 15.3% | OVCAR-3 ovarian 30.8% | HS 578T breast 38.9% | T-47D breast 22.4% | BT-549 breast 30.7% | MDA-MB-435 melanoma 35.6% | SW-620 colon 22.2% | MCF7 breast 13.4% | HCT-116 colon 18.1% | HCC-2998 colon 35.1% | KM12 colon 26.8%

Cc1ccc2c(c1)sc1nc(-c3c[nH]c4ccccc34)c(Nc3ccccc3)n12
active: SK-OV-3 ovarian -4.12%
inactive: SR leukemia 97.2% | RPMI-8226 leukemia 102% | OVCAR-8 ovarian 104% | OVCAR-5 ovarian 105% | OVCAR-4 ovarian 95.8% | IGROV1 ovarian 104% | OVCAR-3 ovarian 99.2% | HS 578T breast 98.7% | NCI/ADR-RES ovarian 104% | T-47D breast 96% | BT-549 breast 98.5% | MDA-MB-435 melanoma 97% | SW-620 colon 94.7% | MCF7 breast 98.4% | HCT-116 colon 104% | HCC-2998 colon 106% | KM12 colon 105%

NC(=O)c1ccccc1OCC(=O)Nc1ccc(Cl)c(Cl)c1
inactive: SR leukemia 71.4% | RPMI-8226 leukemia 66.5% | OVCAR-8 ovarian 91.9% | OVCAR-5 ovarian 119% | OVCAR-4 ovarian 96.5% | SK-OV-3 ovarian 96.9% | IGROV1 ovarian 84.2% | OVCAR-3 ovarian 95.4% | HS 578T breast 98.7% | NCI/ADR-RES ovarian 107% | T-47D breast 79.8% | BT-549 breast 93.2% | MDA-MB-435 melanoma 103% | SW-620 colon 102% | MCF7 breast 79.7% | HCT-116 colon 100% | HCC-2998 colon 103% | KM12 colon 100%

C=C(c1ccc(C(=O)O)c(F)c1)c1cc2c(cc1C)C(C)(C)CCC2(C)C
inactive: SR leukemia 86.8% | RPMI-8226 leukemia 43.1% | OVCAR-8 ovarian 90.8% | OVCAR-5 ovarian 101% | OVCAR-4 ovarian 80.9% | SK-OV-3 ovarian 84.8% | IGROV1 ovarian 98% | OVCAR-3 ovarian 90.8% | HS 578T breast 59.6% | NCI/ADR-RES ovarian 79.5% | T-47D breast 78.5% | BT-549 breast 91.7% | MDA-MB-435 melanoma 89.3% | SW-620 colon 97.6% | MCF7 breast 62.1% | HCT-116 colon 79.5% | HCC-2998 colon 89.9% | KM12 colon 69.2%

COc1ccc(C(=O)C/C(=C\c2ccc(O)c(OC)c2)C(=O)NN)cc1
inactive: SR leukemia 26.9% | RPMI-8226 leukemia 80.3% | OVCAR-8 ovarian 80.7% | OVCAR-5 ovarian 105% | OVCAR-4 ovarian 101% | SK-OV-3 ovarian 79.9% | IGROV1 ovarian 82.6% | OVCAR-3 ovarian 87.6% | HS 578T breast 101% | NCI/ADR-RES ovarian 74.8% | T-47D breast 66.9% | BT-549 breast 63.7% | SW-620 colon 84.1% | MCF7 breast 47.9% | HCT-116 colon 72.2% | HCC-2998 colon 104% | KM12 colon 73.2%
active: MDA-MB-435 melanoma 9.68%

CCCCCc1ccc(S(=O)(=O)Nc2cc(-c3csc(NC(C)=O)n3)ccc2N2CCN(C)CC2)cc1
active: RPMI-8226 leukemia -28.7% | MDA-MB-435 melanoma -45.4% | SW-620 colon -25.9% | MCF7 breast 9.36% | HCT-116 colon 3.98% | HCC-2998 colon -26.9%
inactive: SR leukemia 14.1% | OVCAR-8 ovarian 70.1% | OVCAR-5 ovarian 85.3% | OVCAR-4 ovarian 66% | SK-OV-3 ovarian 92.6% | IGROV1 ovarian 62.1% | OVCAR-3 ovarian 75.6% | HS 578T breast 67.3% | NCI/ADR-RES ovarian 61.2% | T-47D breast 58.8% | BT-549 breast 63.9% | KM12 colon 74.1%

CCCCCCCCn1ccc2cc(NC(=O)CN=[N+]=[N-])ccc21
inactive: SR leukemia 100% | RPMI-8226 leukemia 99.2% | OVCAR-8 ovarian 96.9% | OVCAR-5 ovarian 98.2% | OVCAR-4 ovarian 103% | SK-OV-3 ovarian 111% | IGROV1 ovarian 87.2% | OVCAR-3 ovarian 96% | HS 578T breast 101% | NCI/ADR-RES ovarian 116% | T-47D breast 94% | BT-549 breast 86.5% | MDA-MB-435 melanoma 108% | SW-620 colon 101% | MCF7 breast 91.1% | HCT-116 colon 97.5% | HCC-2998 colon 117% | KM12 colon 99.4%

COc1ccc(NC(=O)c2ccc(Nc3ncnc4c3cnn4-c3cccc(F)c3)cc2)cc1
inactive: SR leukemia 95.2% | RPMI-8226 leukemia 96.6% | OVCAR-8 ovarian 99.2% | OVCAR-5 ovarian 100% | OVCAR-4 ovarian 103% | SK-OV-3 ovarian 111% | IGROV1 ovarian 109% | OVCAR-3 ovarian 110% | HS 578T breast 97.4% | NCI/ADR-RES ovarian 103% | T-47D breast 96.1% | BT-549 breast 104% | MDA-MB-435 melanoma 102% | SW-620 colon 103% | MCF7 breast 96.5% | HCT-116 colon 103% | HCC-2998 colon 107% | KM12 colon 100%

ClCCn1cnc2c(SCc3ccccc3)ncnc21
inactive: SR leukemia 43.6% | RPMI-8226 leukemia 50.9% | OVCAR-8 ovarian 41.8% | OVCAR-5 ovarian 101% | OVCAR-4 ovarian 81.8% | SK-OV-3 ovarian 62.5% | IGROV1 ovarian 133% | OVCAR-3 ovarian 73.4% | HS 578T breast 62.8% | NCI/ADR-RES ovarian 57.1% | T-47D breast 73.8% | BT-549 breast 70.4% | MDA-MB-435 melanoma 51.8% | SW-620 colon 39.4% | MCF7 breast 42.5% | HCT-116 colon 31.5% | HCC-2998 colon 57.4% | KM12 colon 53.2%

CN1c2ccccc2S(=O)(=O)n2c(SCC(=O)Nc3nc4ccc(F)cc4s3)nnc21
active: IGROV1 ovarian -22.6%
inactive: SR leukemia 59.8% | RPMI-8226 leukemia 70.1% | OVCAR-8 ovarian 97.4% | OVCAR-5 ovarian 113% | OVCAR-4 ovarian 112% | SK-OV-3 ovarian 112% | OVCAR-3 ovarian 124% | HS 578T breast 80.4% | NCI/ADR-RES ovarian 89.7% | T-47D breast 112% | BT-549 breast 122% | MDA-MB-435 melanoma 117% | SW-620 colon 107% | MCF7 breast 88.2% | HCT-116 colon 110% | HCC-2998 colon 128% | KM12 colon 97.7%

Oc1ccc(-c2nc3ccc4[nH]ncc4c3c3c2CCCC3)c(F)c1
active: SR leukemia -1.33% | SK-OV-3 ovarian -6.45% | MDA-MB-435 melanoma -23.3% | SW-620 colon 8.41% | HCT-116 colon 4.73%
inactive: RPMI-8226 leukemia 33.2% | OVCAR-8 ovarian 38% | OVCAR-5 ovarian 59.7% | OVCAR-4 ovarian 51.3% | IGROV1 ovarian 22.9% | OVCAR-3 ovarian 46.6% | HS 578T breast 14.8% | NCI/ADR-RES ovarian 52% | T-47D breast 33% | BT-549 breast 13.9% | MCF7 breast 26.8% | HCC-2998 colon 41.4% | KM12 colon 20%

CCOC(=O)CC1CSC(N/N=C/c2ccc(F)c(Br)c2)=N1 (stereo unspecified)
inactive: SR leukemia 87.7% | RPMI-8226 leukemia 104% | OVCAR-8 ovarian 114% | OVCAR-5 ovarian 95.1% | OVCAR-4 ovarian 89.1% | SK-OV-3 ovarian 95.3% | IGROV1 ovarian 117% | OVCAR-3 ovarian 99.3% | HS 578T breast 112% | NCI/ADR-RES ovarian 103% | T-47D breast 93.7% | BT-549 breast 110% | MDA-MB-435 melanoma 108% | SW-620 colon 102% | MCF7 breast 96.1% | HCT-116 colon 88.5% | HCC-2998 colon 105% | KM12 colon 93.2%

Nc1nc(N(Cc2ccccc2)c2ccccc2)c2cn[nH]c2n1
inactive: RPMI-8226 leukemia 58.5% | OVCAR-8 ovarian 80.3% | OVCAR-5 ovarian 100% | OVCAR-4 ovarian 78.6% | SK-OV-3 ovarian 95.6% | IGROV1 ovarian 80.7% | OVCAR-3 ovarian 76.7% | HS 578T breast 58.2% | NCI/ADR-RES ovarian 59.9% | T-47D breast 44.4% | BT-549 breast 68.2% | SW-620 colon 25% | MCF7 breast 43.8% | HCT-116 colon 40.9% | HCC-2998 colon 71.2% | KM12 colon 35.1%
active: SR leukemia 4.11% | MDA-MB-435 melanoma 9.3%
